# Hits are enriched below; roughly 11% of the tested compounds scored in any of these assays.
# PNC assembly inh: inhibitors of perinucleolar compartment assembly; AID 2417; activity change (PNC), negative = inhibition, % at 10 µM; PC3M PTB-GFP, PNC prevalence imaging, 16 h; stronger effect = lower value; 140,000 compounds, 3.1% hits;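 active = readout at or below -70, meaning at least 70% loss of cells showing the perinucleolar compartment, a nuclear body marking cancer cells; inconclusive = readout between -30 and a set limit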;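 note: plate controls were DMSO wells for no effect and camptothecin positive control wells for full effect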
#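 Read-out is percentage of cells bearing a perinucleolar compartment, from automated 20x imaging of fixed, Hoechst-stained PC3M PTB-GFP cells. Cells were seeded 4 h, then exposed 16 h to compound (23 nl of library stock) in duplicate plates.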
# ALDH1A1 inh: ALDH1A1 (human) enzyme inhibition | P00352 | Purified ALDH1A1, NADH fluorescence, propionaldehyde substrate | 220,000 compounds, 7.3% hits | AID 1030 | Potency, µM (doses to about 75.3 µM), inactives show at the top dose activity, negative = inhibition, most hits filed as inhibitors;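 note: potency is the fitted concentration of half-maximal effect; plate controls were no enzyme wells and a reference inhibitor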
# HPGD block: HPGD (human) dehydrogenase inhibition | P15428 | purified HPGD, NADH fluorescence kinetic, PGE2 substrate | Potency, µM, inactives show at the highest dose activity change, negative = inhibition, actives largely listed as inhibitors | 150,000 compounds, 4.3% hits; note: potency is the fitted concentration of half-maximal effect
#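 NADH formation kinetics: reaction with 30 uM PGE2 and 1 mM NAD+ (final), 20 nM enzyme, Tris-HCl pH 8 with Tween 20, after 15 min compound preincubation at room temperature. Fluorescence change, last versus first of five reads.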
# IMPase inh: cell-permeable inhibitors of inositol monophosphatase (IMPase). CHO-M1 cells, IP1 accumulation, HTRF TR-FRET ratio. inhibition (IP1 accumulation), % at 46.1 µM. 120,000 tested, under 10 active. AID 901; active = well fitted curve in the direction sought with a large enough effect in the signal ratio, not every such curve was filed as active; inconclusive = small, poorly fitted or top-dose-only effect, or a change in a side signal; inactive = no such curve, though single readings can be large or run the other way; the % refers to the signal ratio;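 note: cells stimulated with carbachol in lithium chloride buffer; plate controls were DMSO basal wells for no effect and reference inhibitor wells for full effect; higher means more IMPase inhibition seen as more IP1 and lower FRET ratio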
#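 Seeded CHO-M1 cells were dosed with compound at up to 46 uM, stimulated with carbachol for 30 min, then lysed in IP-One detection reagents. Higher IP1 lowers the TR-FRET signal.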
# ALOX12 inhib: blocks human 12-lipoxygenase activity; purified 12-hLO, xylenol orange hydroperoxide absorbance; Potency, µM (titrated, usually from 57.1 µM), for the others: at the highest dose activity change, negative = inhibition, hits mostly inhibitors; 150,000 compounds, 0.12% hits; AID 1452; active = well fitted curve in the direction sought with a large enough effect; inconclusive = small, poorly fitted or top-dose-only effect, or another doubt; inactive = no such curve, though single readings can be large; an effect the other way counts as inactive or inconclusive; note: potency is the fitted concentration of half-maximal effect; nearly all actives have a fitted effect of over 55% in size
# Target sequence (P18054 whole entry, looked up): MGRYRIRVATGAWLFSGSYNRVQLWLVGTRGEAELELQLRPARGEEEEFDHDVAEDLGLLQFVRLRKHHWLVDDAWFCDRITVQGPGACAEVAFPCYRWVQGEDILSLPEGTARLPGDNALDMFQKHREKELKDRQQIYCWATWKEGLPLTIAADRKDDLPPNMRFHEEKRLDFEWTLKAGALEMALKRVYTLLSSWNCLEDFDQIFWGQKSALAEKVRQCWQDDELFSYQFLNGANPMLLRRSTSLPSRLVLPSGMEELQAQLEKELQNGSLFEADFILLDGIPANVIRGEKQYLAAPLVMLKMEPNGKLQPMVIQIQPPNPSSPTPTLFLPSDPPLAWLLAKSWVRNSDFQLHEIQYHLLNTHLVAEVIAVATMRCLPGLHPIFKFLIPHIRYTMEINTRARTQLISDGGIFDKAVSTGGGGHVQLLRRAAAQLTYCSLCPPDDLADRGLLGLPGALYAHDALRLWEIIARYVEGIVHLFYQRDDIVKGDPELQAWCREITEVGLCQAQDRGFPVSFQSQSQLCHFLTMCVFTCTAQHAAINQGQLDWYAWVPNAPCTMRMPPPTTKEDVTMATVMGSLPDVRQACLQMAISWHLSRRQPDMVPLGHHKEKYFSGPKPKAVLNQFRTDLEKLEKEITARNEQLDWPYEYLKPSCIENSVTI
#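 Hydroperoxide output read as Fe(III)-xylenol orange absorbance, 573-to-405 nm ratio, after 30 min reaction with 40 uM arachidonic acid. Enzyme: 150 nM purified human 12hLO, 15 min compound preincubation; 25 mM Hepes pH 7.0, room temperature.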
# IMPase Li cell: membrane-permeable IMPase blocker, potentiated with lithium. CHO-M1 cells, IP1 TR-FRET (IP-One), carbachol + lithium. Potency, µM (titrated, usually from 59.4 µM), for the others: at the top dose activity, negative = IMPase inhibition, hits mostly inhibitors. 210,000 compounds, 0.35% hits. AID 1457; active = well fitted curve in the direction sought with a large enough effect; inconclusive = small, poorly fitted or top-dose-only effect, or another doubt; inactive = no such curve, though single readings can be large; an effect the other way counts as inactive or inconclusive;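 note: IP1 builds up when IMPase is blocked and the TR-FRET signal falls; potency is the fitted concentration of half-maximal effect; plate controls were basal vehicle for no effect and high inhibitor control for full effect; nearly all actives have a fitted effect of over 50% in size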
#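 CHO-M1, 2000 cells/well, 16–30 h culture; cpd + low Li+, 30 min 37C; lysis with d2-IP1/Eu-anti-IP1 Ab, 10 min RT; TR-FRET 665/620 ratio and 620 channel; AC50 via Hill.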
# * = called active by the depositor; ? = inconclusive; . = not tested or not shown; [ ] = dose if it differs, or a comment. Unless noted, calls come from the whole dose curve; as a rule, active = well fitted inhibition curve with a large enough effect (not every such curve was filed as active); inconclusive = small, poorly fitted or top-dose-only effect, or another doubt; inactive = no such curve, though single readings can be large or run the other way. Unless noted, % is set by controls: 0 for no effect and ±100 for the full control effect.
SMILES,PNC assembly inh,ALDH1A1 inh,HPGD block,IMPase inh,ALOX12 inhib,IMPase Li cell
O=C(COC(=O)c1cccnc1Cl)c1cccc(Cl)c1,-14.4,3.1%,-11.9%,1.3,0.3%,4.4%[38.3 µM]
COC(=O)c1ccccc1NC(=O)CN1C(=O)COc2ccc(Cl)cc21,.,.,.,6.8,.,.
COc1ccc(NC(=S)NC(NC(=O)c2cccc(Cl)c2)C(Cl)(Cl)Cl)c([N+](=O)[O-])c1 (stereo not given),12.9,17.8µM*,-12.5%,15.7,-16.7%,10.7%
Cc1ccc(-c2noc(C3CCCN(S(=O)(=O)c4ccc(S(=O)(=O)N(C)C)cc4)C3)n2)o1 (stereo not given),57.8,25.1µM*,-12.3%,4.4,3.9%,37.3%[38.3 µM]
COc1ccc(-c2cc(C(F)(F)F)c(C#N)c(SCC(=O)Nc3ccc(F)cc3)n2)cc1,.,.,.,7.2,.,.
COC(=O)NNC(=O)CCCOc1ccc(Cl)cc1Cl,-28.9,2.2%,-18.2%,.,-1.1%,4.7%
COc1cc(SC#N)ccc1N=Cc1c(C)[nH]n(-c2ccc(C)cc2C)c1=O,6.0,0.708µM*,8.91µM*,14.7,-15.8%,7.9%[38.3 µM]
Cc1ccc(-c2noc(C3CCCN(S(=O)(=O)c4ccc5ccccc5c4)C3)n2)o1 (stereo not given),-12.0,23.8µM*,20µM*,9.4,2.5%,5.6%[38.3 µM]
CCN(CC)S(=O)(=O)c1ccc(S(=O)(=O)Nc2cc3c(cc2C(C)=O)OCO3)cc1,-15.9,3.16µM*,.,14.8,-4.1%,.
O=[N+]([O-])c1ccc(S(=O)(=O)Cc2ccccc2)c([N+](=O)[O-])c1,.,1.26µM*,-14.9%,.,-4.9%[11.4 µM],6.8%
CCCCC(=O)Nc1cccc(-c2cn3ccccc3n2)c1,?,28.2µM*,.,0.0,-7.9%,.
CCOC(=O)C(CCc1ccccc1)NC(C)C(=O)N1Cc2ccccc2CC1C(=O)O (stereo not given),.,-8.0%,-7.3%,.,-2.7%,12.9%
COc1ccc(N=C2S/C(=C\c3cc(C)n(C)c3C)C(=O)N2CC(C)C)cc1,68.4,2.51µM*,-23.2%,16.6,-20.9%,11.5%[38.3 µM]
Cc1ccc(-c2nc3ccc(NS(=O)(=O)c4ccccc4)cc3[nH]2)o1,51.6,8.91µM*,39.9%,6.3,1.3%,32.7%[38.3 µM]
Cc1cc(C)nc(-n2ncc3c2CC(c2ccc(F)cc2)CC3=O)n1 (stereo not given),.,-5.0%,.,.,.,3.8%
CCOc1ccc(C(=O)NC(=S)Nc2cccc(NC(=O)c3ccco3)c2)cc1[N+](=O)[O-],9.4,3.16µM*,-27.7%,-3.6,?,11.2%
CCOCCCn1c(=N)c(C(=O)NC2CCCC2)cc2c(=O)n3cccc(C)c3nc21,.,.,.,3.8,.,.
CCOc1ccc2nc3c(cc2c1)CN(CCOC)C(=NCCOC)S3,22.6,4.3%,-3.3%,5.7,0.4%,-23.9%[38.3 µM]
CCOC(=O)c1sc(=S)n(-c2ccc(C)cc2)c1SC,?,22.4µM*,?,-4.9,-12.5%,16.9%[38.3 µM]
CC1=NN(c2ccc(C)cc2)C(=O)/C1=C\c1ccc(Br)s1,-27.4,1.5%,-19.4%,.,-1.8%,-6.6%
COc1cc2ccccc2cc1C(=O)N1CCN(C)CC1,-17.0,?,?,7.6,3.1%,40.1%[38.3 µM]
N#Cc1cn(Cc2cccc(Cl)c2)c2ccccc12,-102.9*,?,-20.6%,?,-9.0%,34.6%[38.3 µM]
Cc1cc(C)cc(NC(=O)c2ncn(-c3ccccc3)n2)c1,.,.,.,-0.4,.,.
CC(=Nc1ccccc1)C1=C(O)CSC1=O,-12.3,25.1µM*,-17.7%,6.0,10.4%,2.9%[38.3 µM]
CCOc1ccc(CCNC(=O)CSc2nnnn2C)cc1OCC,.,0.1%,.,.,.,-6.9%
SMILES,PNC assembly inh,ALDH1A1 inh,HPGD block,IMPase inh,ALOX12 inhib,IMPase Li cell
COc1ccc(C(CC(=O)NCc2ccco2)c2ccc(F)cc2)cc1 (stereo not given),-18.6,1.2%,15.8µM*,4.7,-4.3%,4.1%[38.3 µM]
CCOC(=O)C1CCN(C(=S)Nc2ccc(S(N)(=O)=O)cc2)CC1,4.0,15µM*,28.2µM*,.,-3.1%,10.7%
CCOC(=O)C1=C(C)c2ccccc2OC1(CC)C(=O)OCC (stereo not given),.,1.1%,-11.4%,.,-0.5%[0.00818 µM],12.7%
COc1cc(CCC(=O)Nc2nnc(-c3cccnc3)s2)cc(OC)c1OC,.,?,.,.,.,-1.9%
Nc1nc(N)c2[nH]cnc2n1 (tested in a mixture with another compound),.,11.0%[13.5 µM],-9.2%,.,-0.5%[11.4 µM],3.9%
O=S(=O)(c1ccccc1F)N1CCN(C(=S)NCc2ccccc2)CC1,.,15.8µM*,.,.,.,6.2%
COc1ccc(C(=O)NCC(=O)OCC(=O)NCCC2=CCCCC2)cc1,.,15.8µM*,.,.,.,-3.9%
Cc1ccc(-n2c(SCC(=O)OC(C)C)nnc2-c2ccncc2)cc1,-100.0*,1.4%,-21.1%,-7.3,0.5%,4.1%
Cc1[nH][nH]c(=O)c1C(c1ccc(-c2ccc(Cl)cc2Cl)o1)c1c(C)[nH][nH]c1=O,13.3,?,?,-5.4,-13.3%,31.9%[38.3 µM]
O=S1(=O)N=C(Nc2cccc(C(F)(F)F)c2)c2ccccc21,.,.,.,-6.7,.,.
CC(C)(C)n1nnnc1C(c1cccnc1)N1CCN(c2cccc(C(F)(F)F)c2)CC1 (stereo not given),?,?,-6.3%,4.9,-3.0%,10.6%
COc1ccc2[nH]cc(CC(=O)O)c2c1,-17.3,-6.3%,-17.1%,.,-3.2%,6.8%
CC1=CC2C(CC1=O)C(C)=CCC2C(C)C (stereo not given),.,-10.6%,-5.3%,.,-2.6%,8.9%
O=C(Cl)c1c(Cl)cccc1Cl,.,?,-7.0%,.,3.2%,-4.8%
CCN(CC)[C@@H](C)CN1c2ccccc2Sc2ccccc21,.,?,?,14.0[20.6 µM],?,18.2%
CNc1ncnc2ccc(-c3cccc(OC)c3)cc12,.,?,.,.,.,11.9%
COC(=O)COc1ccc(S(=O)(=O)N2CCCCCC2)cc1,.,-2.3%,.,.,.,-2.5%
COc1ccc(NC(=O)CSc2nnc(CNc3ccc(F)cc3)o2)c(OC)c1,-3.3,-12.4%,-14.9%,4.7,2.3%,28.8%[38.3 µM]
CC(C)CN1CC2(CCN(C(=O)c3cccc(F)c3)CC2)C1,.,-5.2%,-12.1%,.,3.9%,22.4%
Oc1ccc2ccccc2c1N=Nc1ccccn1,14.7,?,31.6µM*,18.0,?,31.5%[38.3 µM]
CCOC(=O)c1ccc(N=C2C(=S)N(c3ccc(C(=O)OCC)cc3)C(=N)N2/N=C/c2ccccc2)cc1,-86.4*,2µM*,22.4µM*,10.3,-5.2%,25.4%
CC(=O)OC[C@@H]1O[C@H](C/C=N\O[C@@H](C)c2cc(-c3c(C)cc(C)cc3C)no2)C=C[C@@H]1OC(C)=O,.,-3.6%[13.5 µM],.,.,.,.
COc1ccc(CNc2nc(-c3cccc(NS(C)(=O)=O)c3)nc3ccccc23)c(OC)c1,.,-6.0%,.,.,.,5.7%
COc1ccc(-n2c(=O)c(C)nc3cnc(Oc4ccccc4)nc32)cc1,.,2.51µM*,-7.8%,.,1.5%,7.4%

# From PubChem
